“And” between values parts separate entries of the source, which are not always exact repeats. Identical values can stand only once. Among all 73,000 compounds or so, about 2,500 (3.4%) were called active. Roughly 7% stayed inconclusive and do not appear here. This is one part of a sample in which actives are shown more often than they occur. A number with no mark means an inactive call. Calls come from the whole dose curve; as a rule, active = well fitted inhibition curve with a large enough effect; inconclusive = small, poorly fitted or top-dose-only effect; inactive = no such curve, though single readings can be large or run the other way.
% is set by controls: 0 for no effect and ±100 for the full control effect; potency is the fitted concentration of half-maximal effect.

Sequence of 3-hydroxyacyl-CoA dehydrogenase type-2 (Homo sapiens) (Q99714 whole entry, looked up): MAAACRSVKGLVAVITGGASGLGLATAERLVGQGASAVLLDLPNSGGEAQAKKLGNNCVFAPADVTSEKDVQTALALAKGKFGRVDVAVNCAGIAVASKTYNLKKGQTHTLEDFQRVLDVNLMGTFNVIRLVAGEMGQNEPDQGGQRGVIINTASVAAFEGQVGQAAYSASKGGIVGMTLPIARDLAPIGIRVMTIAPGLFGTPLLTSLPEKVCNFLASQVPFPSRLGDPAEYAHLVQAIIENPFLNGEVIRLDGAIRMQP
Sequence of 3-hydroxyacyl-CoA dehydrogenase type-2 (Homo sapiens) (Q99714 whole entry, looked up): as above

The assay addresses 3-hydroxyacyl-CoA dehydrogenase type-2 (Homo sapiens) (UniProt Q99714). Briefly: qHTS Assay for Inhibitors of HADH2 (Hydroxyacyl-Coenzyme A Dehydrogenase, Type II). Note: nearly all actives have a fitted effect of over 60% in size. The note with it: recombinant HADH2, NADH fluorescence, beta-hydroxybutyryl-CoA; series mostly up to 57.1 µM; activity change, negative = inhibition: at the top concentration. An excerpt:
Assay Overview: NIH Molecular Libraries Screening Centers Network [MLSCN] NIH Chemical Genomics Center [NCGC] Structural Genomics Consortium [SGC] Grant Number: None HADH2: Hydroxyacyl-Coenzyme A dehydrogenase, type II, was supplied by researchers at the Structural Genomics Consortium, Oxford University lab (PI Udo Oppermann). The mitochondrial enzyme 17-hydroxysteroid dehydrogenase type 10 (HSD17-10) previously classified as type II hydroxyacyl-CoA dehydrogenase (HADH2) catalyzes the NAD+ dependent oxidation of a variety of substrates including acyl-CoAs, androgens and neurosteroids as well as bile acids(Shafqat N, Marschall HU, Filling C, et al. Biochemical Journal. 2003;376(Pt 1):49-60). The role in neurodegeneration by binding to amyloid-peptide led to its identification (Oppermann UC, et al FEBS Letters. 1999;451(3):238-242 and Yan SD, et al. Nature. 1997;389(6652):689-695), and mutations in its gene appear to be causative for 2-methyl-3-hydroxybutyryl-CoA dehydrogenase deficiency (Ofman R, et al. American Journal of Human Genetics. 2003;72(5):1300-1307). The enzyme was produced by E.coli fermentation as His-tagged recombinant for the purpose of X-ray structure determination, and had been mass-spectrometry characterized. Inhibition of HADH2 activity was screened by utilizing beta-hydroxybutyryl coenzyme A as an electron donor and NAD+ as an electron acceptor/cofactor. An increase in the fluorescence intensity due to conversion of NAD+ to NADH was used to measure the enzyme activity.
Assay Protocol: Buffer: 100 mM Tris-HCl pH 9.0, containing 0.01 % Tween-20. Reagents/Controls: Buffer in columns 3 and 4 as negative control (no enzyme). Substrate/cofactor solution: 1 mM NAD+ and 90 uM beta-hydroxybutyryl coenzyme A (Sigma-Aldrich, St. Louis, MO) final concentrations dispensed throughout the plate. Enzyme: 20 nM HADH2 final concentration in columns 1, 2, 5-48. Column 1 is neutral (100% activity). Column 2 contained titration of apomorphine (Sigma-Aldrich, A 4393, PubChem CID 2215, top concentration 500 uM, then 1:2 dilution in duplicate) Assay Steps: Three uL of enzyme were dispensed to 1536-well Greiner black solid bottom plates. Compounds and controls (23 nL) were transferred via Kalypsys PinTool. The plates were incubated for 15 min at room temperature, and then 1 uL of substrate/cofactor solution was added to start the reaction. The plates were immediately transferred to and read every 30 seconds for 4 min on ViewLux High-throughput CCD imager (Perkin-Elmer) using 360 nm excitation and 450 nm emission fluorescence protocol. The fluorescence intensity difference between the last and the first time points was used to compute reaction progress.
A general note: qHTS replaces the single test concentration by a dilution series.
In the case of `O=C(NCc1ccccc1)[C@H]1C[C@@H]1[C@H](NP(=O)(c1ccccc1)c1ccccc1)c1ccccc1`, the “activity change, negative = inhibition” value was -0.196%.

On to `O=C(CCOc1ccccc1)NCc1ccccc1`, for which the “activity change, negative = inhibition” value was 11%.

For `COC(=O)[C@@]1(Cc2ccc(OC)cc2)[C@H]2c3cc(C(=O)N4CCCC4)n(Cc4ccc(C(F)(F)F)nc4)c3C[C@H]2CN1C(=O)c1ccccc1`, the “activity change, negative = inhibition” value was 3.4%.

In the case of `C=CC(=C)CCC=C(C)C`, the “activity change, negative = inhibition” value is 6.01%.

`CCOC(=O)c1sc(=S)n2c1[nH]c(=O)c1ccc(C(=O)OC)cc12`: the Potency is 1 µM (active).

For `CC(C)C[C@@H](CC(=O)N[C@@H](CCC(=O)O)CC(=O)O)NC(=O)[C@@H]1CCCC[C@H]1NC(=O)C[C@@H](NC(=O)C[C@H](Cc1c[nH]c2ccccc12)NC(=O)[C@@H]1CCCC[C@H]1N)C(C)C`, the “activity change, negative = inhibition” value is -21.2%.

Turning to `CNc1cc(-c2c(C)noc2C)ncn1`, the “activity change, negative = inhibition” value is 1.11%.

Turning to `Cc1cccc(-n2c(N)cc(=O)nc2SC(C)C(=O)NC2CCCCC2)c1` (stereo not drawn), the “activity change, negative = inhibition” value was 3.12%.

As for `COc1cccc(-c2nn(C)c3sc(C(=O)N4CCN(c5ccccc5)CC4)cc23)c1`, the “activity change, negative = inhibition” value is -8.9%.

`CCOc1cc(C2C(C(=O)OC)=CN(C3CCCC3)C=C2C(=O)OC)cc(Br)c1O`: the “activity change, negative = inhibition” value is 106%.

Take `CC(=O)N1CCC2(CCCN(Cc3ccccc3)C2)CC1`: the “activity change, negative = inhibition” value is -9.14%.

In the case of `CC(C)[C@@H](CC(=O)N[C@@H]1CCNC[C@H]1C(=O)N[C@H](CC(=O)N[C@@H](CCC(=O)O)CC(=O)O)Cc1ccccc1)NC(=O)C[C@H](CO)NC(=O)[C@@H]1CNCC[C@H]1N`, the “activity change, negative = inhibition” value was -15.2%.

`O=c1c(-c2cc(F)cc(F)c2)nc2cnc(Oc3ccccc3)nc2n1C[C@H]1CCCO1`: the “activity change, negative = inhibition” value is 13.6%.

As to `COc1ccc(-n2c(C)cc(C(=O)CSc3nnc(-c4cccs4)o3)c2C)cc1`, the “activity change, negative = inhibition” value is -5.17%.

As to `O=C(O)c1cccc(S(=O)(=O)NCCO)c1`, the activity change, negative = inhibition was -11.5% [at 11.4 µM].

Regarding `CC(C)CC1(C(=O)NCc2ccccn2)C=CCN1C(=O)c1ccccc1` (stereo not drawn), the “activity change, negative = inhibition” value is 1.17%.

For `CCCn1c(=NC(C)=O)c(C(=O)OCC)cc2c(=O)n3ccccc3nc21`, the Potency was 31.6 µM (active).

For `Cc1ccc(-n2c(N)c(C(=O)N3CCOCC3)sc2=S)c(C)c1`, the Potency is 3.16 µM (active).

Turning to `O=C(O)c1c(Br)c(Br)c(Br)c(Br)c1C1c2ccc(O)cc2Oc2cc(O)ccc21`, the Potency is 1.58 µM (active).

For `Cc1ccc2nc(CC(=O)c3ccc4ccccc4c3)c(=O)[nH]c2c1`, the activity change, negative = inhibition is 11.5% [at 11.4 µM].

With `CC/C=C/C/C=C/C/C=C/CCCCCCCC(=O)OCC`, the Potency result is “inactive”.

As to `CCCCCCCCCCCC(=O)O`, the Potency result is “inactive”.

`O=C(O)c1nccnc1C(=O)Nc1ccc(Br)cn1`: the “activity change, negative = inhibition” value was -0.545%.

For the compound `O=c1cc(-c2ccccc2)[nH]c2nc(Cl)ccc12`, the Potency was 25.1 µM (active).

Turning to `O=c1cc(-c2ccccc2)nc(N2CCCCC2)[nH]1`, the “activity change, negative = inhibition” value was -16.5%.

Turning to `CO[C@@H]1/C=C\O[C@]2(C)Oc3c(C)c(O)c4c(O)c(c(CN(C)C)c(O)c4c3C2=O)NC(=O)/C(C)=C\C=C[C@@H](C)[C@@H](O)[C@H](C)[C@@H](O)[C@H](C)[C@H](OC(C)=O)[C@@H]1C`, the activity change, negative = inhibition was -4.82% [at 11.4 µM].

`Cc1ccc(-n2ncc3c(N4CCN(c5ccc(F)cc5)CC4)ncnc32)c(C)c1`: the “activity change, negative = inhibition” value was 9.76%.

As to `CN1CCCc2cc(C#N)c(=O)[nH]c21`, the Potency was 3.16 µM (active).

As to `COc1ccc(N2CCN(C(=O)CSc3ncnc4c3cnn4-c3ccc(OC)cc3)CC2)cc1`, the “activity change, negative = inhibition” value is -4.24%.

Take `CC1(CCC(=O)OC2CCCCC2)OCCO1`: the activity change, negative = inhibition was -20.4% [at 11.4 µM].

For `N#Cc1ccc(CN2CCCC3(CCN(C(=O)c4ccco4)CC3)C2)cc1`, the “activity change, negative = inhibition” value was -3.04%.

Regarding `c1ccc(-n2nnnc2N2CCOCC2)cc1`, the “activity change, negative = inhibition” value is 5.51%.

For `C=CC(=O)c1ccc2ccccc2c1`, the Potency is 20 µM (active).

`C/C=C/C=C/C(=O)O`: the “activity change, negative = inhibition” value is -5.22%.

Take `O=C(c1ccncc1)N1CCC2(CCN(Cc3cc(C(F)(F)F)cc(C(F)(F)F)c3)CC2)CC1`: the Potency result was “inactive”.

In the case of `Oc1ccc(O)c2c(O)cccc12`, the Potency is 1.26 µM (active).

With `O=c1c(-c2ccccc2)coc2c(CN3CCOCC3)c(O)ccc12`, the “activity change, negative = inhibition” value was -0.694%.

`Cc1cc(C)cc(C#CC2C=CC(Oc3ccc(C4CCCC4)cc3)C(CO)O2)c1` (stereo not drawn): the activity change, negative = inhibition was 10.7% [at 11.4 µM].

For `O=C(c1ccc(F)cc1)C1CCN(CCCCc2ccccc2)CC1`, the “activity change, negative = inhibition” value was 9.57%.

As for `C=CCOC(=O)COCCC(C)C`, the “activity change, negative = inhibition” value is -9.83%.

For `COC(=O)C1=C(C)N(Cc2ccccc2)C2=C3C(=O)N(c4ccccc4)C(=O)C3[C@@](O)(C(=O)OC)C(=O)N2C1c1ccccc1` (stereo partly drawn), the activity change, negative = inhibition was 10.1% [at 11.4 µM] and 2.48% [at 11.4 µM].

In the case of `CCCc1[nH]nc2c1C(c1ccc(OC(=O)c3ccco3)cc1)C(C#N)=C(N)O2` (stereo not drawn), the “activity change, negative = inhibition” value is -4.83%.

Turning to `O=C1C(c2[nH]c3ccccc3c2O)=Nc2ccccc21`, the “activity change, negative = inhibition” value is 13.6%.

`Cc1ccc(OCCCC(=O)N2CCOCC2)c(C)c1`: the “activity change, negative = inhibition” value is 13.5%.

As to `COc1ccc(-c2oc3cc(OC)ccc3c2C(=O)c2ccc(C#N)cc2)cc1`, the “activity change, negative = inhibition” value is 2.77%.

`COc1ccc(C[C@H](N)C(=O)N[C@@H]2[C@H](O)[C@H](n3cnc4c(N(C)C)ncnc43)O[C@@H]2CO)cc1`: the activity change, negative = inhibition was -1.06% [at 25.6 µM].

In the case of `CCNCCCNCCCNCCCNCC`, the “activity change, negative = inhibition” value is 6.34%.

For the compound `O=C(OCC(COC(=O)c1ccccc1)(COC(=O)c1ccccc1)COC(=O)c1ccccc1)c1ccccc1`, the “activity change, negative = inhibition” value was 0.505%.

Source of the values: PubChem BioAssay AID886 (National Center for Advancing Translational Sciences (NCATS), 2007).
